# In PMC4336329 (PLoS ONE, 2015):
# Hit rate of the full screen: of about 310,000 compounds, about 14,000 (4.5%) showed an effect of 50% or more. Effects have a minus sign here. The list comes from a sample in which strong results are over-represented; it also holds similar structures and randomly drawn compounds.
# Biological target: human ether-à-go-go-related gene (hERG) potassium channel (human, UniProt Q12809)
# Experiment: primary screen, population patch clamp on CHO cells stably expressing hERG; higher = less effect of the substance
# 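Further: peak tail current of the secondary pulse compared with the same well before compound.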
# human ether-à-go-go-related gene (hERG) potassium channel, sequence (Q12809 whole entry, looked up): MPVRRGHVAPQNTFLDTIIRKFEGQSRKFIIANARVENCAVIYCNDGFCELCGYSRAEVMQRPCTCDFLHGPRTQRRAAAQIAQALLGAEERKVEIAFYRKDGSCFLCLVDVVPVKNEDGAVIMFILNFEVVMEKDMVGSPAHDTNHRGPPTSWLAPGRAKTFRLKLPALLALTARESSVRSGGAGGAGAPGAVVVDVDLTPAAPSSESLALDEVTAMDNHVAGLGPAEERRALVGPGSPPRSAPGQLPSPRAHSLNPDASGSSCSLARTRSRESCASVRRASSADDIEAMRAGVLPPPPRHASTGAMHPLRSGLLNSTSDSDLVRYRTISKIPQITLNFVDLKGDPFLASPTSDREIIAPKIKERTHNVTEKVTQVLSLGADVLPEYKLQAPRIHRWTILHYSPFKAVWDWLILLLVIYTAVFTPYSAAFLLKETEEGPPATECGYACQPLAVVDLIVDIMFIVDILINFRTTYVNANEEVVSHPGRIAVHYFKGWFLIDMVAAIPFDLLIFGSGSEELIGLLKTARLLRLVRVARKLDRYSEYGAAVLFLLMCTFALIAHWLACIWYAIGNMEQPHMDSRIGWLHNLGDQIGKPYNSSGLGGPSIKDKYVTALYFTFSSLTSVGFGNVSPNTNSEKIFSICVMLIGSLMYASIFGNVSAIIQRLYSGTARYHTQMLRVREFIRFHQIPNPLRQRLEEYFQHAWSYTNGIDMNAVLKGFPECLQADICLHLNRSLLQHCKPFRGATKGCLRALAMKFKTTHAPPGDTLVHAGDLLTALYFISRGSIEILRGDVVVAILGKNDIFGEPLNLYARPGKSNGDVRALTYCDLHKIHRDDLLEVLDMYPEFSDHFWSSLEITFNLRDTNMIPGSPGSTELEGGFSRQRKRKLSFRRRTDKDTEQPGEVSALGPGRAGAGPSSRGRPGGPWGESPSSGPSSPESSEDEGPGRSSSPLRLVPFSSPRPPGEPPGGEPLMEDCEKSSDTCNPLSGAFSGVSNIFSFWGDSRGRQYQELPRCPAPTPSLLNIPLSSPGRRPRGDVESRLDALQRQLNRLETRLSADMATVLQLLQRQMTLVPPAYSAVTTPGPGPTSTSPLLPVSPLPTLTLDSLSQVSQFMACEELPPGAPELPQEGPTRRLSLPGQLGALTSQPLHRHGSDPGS
row,Structure (SMILES),"hERG current change (%, negative = inhibition) at 10uM [%]"
1,Br.CCCCC1CC(CSC(=N)N)OC1=O (stereo not shown),-1.27
2,CCOC(=O)C1CCN(CC(O)COC(CC)c2ccccc2)CC1.Cl (stereo not shown),-63.7
3,COc1ccc(OCCn2c(C)c(/C=N/n3cnnc3)c3ccccc32)cc1,-0.339
4,CCN(CC)S(=O)(=O)c1ccc2c(c1)nc(SC(C)C(N)=O)n2-c1ccc(OC)cc1 (stereo not shown),-51.7
5,CCC1CCCCN1c1nc2c(C=O)c(C)nn2c2ccccc12 (stereo not shown),-12
6,Cc1noc(/C=C/c2cccs2)c1S(=O)(=O)N1CCC(C(=O)NCCCN2CCCC(C)C2)CC1 (stereo not shown),-44.5
7,CCOc1cccc(CNc2ccc(O)cc2)c1OCc1ccc(Cl)cc1,10.3
8,CCCN(CCC(=O)Nc1cc(OC)cc(OC)c1)CC1CC1.Cl,-12.1
9,O=C(Cc1ccccc1)NN1C(=O)C2C3C=CC(C3)C2C1=O (stereo not shown),12.4
10,C#C[C@]1(O)CCC2C3CCC4=Cc5oncc5CC4(C)C3CCC21C (stereo partly shown),-3.2
11,Nc1c(Cl)cc(C(=O)c2c3ccc([N+](=O)[O-])cc3[n+]([O-])n2CCC[NH3+])cc1Cl.O=C([O-])C(F)(F)F,-43.5
12,COc1ccc(OCc2n(CC(=O)OC3CC(C)CCC3C(C)C)c3ccccc3[n+]2C)cc1.[Cl-] (stereo not shown),-76.4
13,CC(NC(=O)C[n+]1cccc(Br)c1)c1ccccc1.[Cl-] (stereo not shown),17.6
14,O=C(CCc1ccccc1)NCC(c1ccco1)N1CCc2ccccc21 (stereo not shown),-56.2
15,Cn1c(SCC(=O)Nc2ccc3nc(SCC(=O)NC4CC4)sc3c2)nnc1-c1ccccc1,-5.5
16,COc1cccc(/C=N/NC(=O)Cn2nc(C)c([N+](=O)[O-])c2C)c1O,-13.1
17,CCN(CC)C1CCN(C(=O)c2cc(COc3ccc(F)cc3Cl)on2)C1 (stereo not shown),-70
18,Cc1cc(C)nc(/N=C(\N)Nc2ccc(C)c([N+](=O)[O-])c2)n1,-5.32
19,CCOc1cc(C(=S)N2CCN(C)CC2)ccc1OCC(=O)N1CCCC1,16
20,COc1ccccc1N1CCN(C(=O)CNC(=O)c2cn(-c3ccccc3OC)c(=O)c3ccccc23)CC1,-15.6
21,c1ccc2c(Nc3ccc(N4CCOCC4)cc3)nc(N3CCOCC3)nc2c1,-48.5
22,CCOC(=O)N1CCN(c2nc(-c3ccc(Cl)cc3)cs2)CC1,-8.2
23,Cl.Fc1ccccc1COc1ccc(Br)cc1CNCC1CCCO1 (stereo not shown),-68.3
24,O=C(CN1CCCC1)Nc1cc(C(F)(F)F)ccc1Cl,2.22
25,COc1ccc(C(=O)N/N=C/c2ccc(OC)c(COc3ccccc3)c2)cc1,-26.1
26,O=C(/C=C/c1nc2ccccc2s1)N1CCCCCC1,-0.709
27,COc1ccc(CNC(=O)CN(Cc2ccccc2OC)C(=O)c2csnn2)cc1,-29
28,O=C(CSc1ccccc1)N(c1ccc(Br)cc1)c1nccs1,10.8

row,Structure (SMILES),"hERG current change (%, negative = inhibition) at 10uM [%]"
1,CCOC(=O)C1(Cc2cccc(F)c2)CCN(Cc2cnn(CC)c2C)CC1,-16.6
2,COc1ccc(NC(=S)NCc2ccc(F)cc2)c(OC)c1,1.54
3,Cc1cc(C)cc(NC(=O)C(OC(=O)Cn2cnc3c2c(=O)n(C)c(=O)n3C)c2ccccc2)c1 (stereo not shown),-69.7
4,CC(C)(C)C(=O)CNS(=O)(=O)c1ccc(S(=O)(=O)NC2CC2)cc1,12.3
5,Cc1ccnc(NC(=O)c2ccc(Cl)c(S(=O)(=O)N3CCCC3)c2)c1,-15.7
6,CCOC(=O)c1c(C)n(C)c2ccc(O)c(CN3CCCCC3)c12,-55.5
7,O=C(O)c1ccc(NNC(=S)Nc2cc(C(F)(F)F)ccc2Cl)cc1,19.4
8,Cn1c(Cc2ccccc2)nnc1SCC(=O)Nc1ccc2c(c1)OCO2,5.64
9,CCOC(=O)c1c(-c2ccc(C)cc2)csc1NC(=O)CCN1CCOCC1,-42.1
10,COc1ccc(C(=O)N2CCN(C3CCC(c4ccccc4)CC3)CC2)cc1OC (stereo not shown),-69.9
11,CC(=O)Nc1ccc(C(=O)NC(C)c2ccc(-n3ccnc3)cc2)cc1 (stereo not shown),7.74
12,CC(C)CCN1CC(C(=O)N2CCN(c3ccc(F)cc3)CC2)CC1=O (stereo not shown),-25.4
13,CC(=O)Nc1ccc(S(=O)(=O)N(C)S(=O)(=O)c2ccc(F)cc2)cc1,-63.3
14,Cc1ccc(-n2c(O)c(C=NCCN3CCNCC3)c(=O)[nH]c2=S)cc1,22
15,Cc1cc(-c2nnc3n2N=C(c2ccc(F)cc2)CS3)n[nH]1,-60.3
16,Cc1cc(C)cc(NC(=O)CSc2nc3ccncc3[nH]2)c1,8.99
17,CCN(CC)C(=O)C1CCCN(c2ccc([N+](=O)[O-])cc2/C=N/NC(=O)c2cccc(Br)c2)C1 (stereo not shown),-0.713
18,Cc1ccc2c(c1)C(c1ccc(N3CCOCC3)cc1)=NNC(c1cccs1)=N2,1.66
19,Cc1ccccc1CC1(CO)CCCN(C(=O)Cc2c(F)ccc(F)c2F)C1 (stereo not shown),-0.736
20,CCCCN(C)C(=O)c1nc2ccccn2c1CN1CCN(c2ncccn2)CC1,-10.2
21,Cc1c(C(=O)N2CCN(Cc3ccc4c(c3)OCO4)CC2)sc2ncnc(N3CCN(c4ccccc4)CC3)c12,7.82
22,COc1ccc(OCCn2cnc3ccccc32)cc1,0.789
23,CC(CNC(=O)CCS(=O)(=O)c1ccc2c(c1)NC(=O)CO2)c1ccccc1 (stereo not shown),-6.68
24,CSCC[C@H](NC(=O)OC(C)(C)C)c1nnc(SCc2ccc(F)cc2)o1,-46.2
25,O=[N+]([O-])c1ccc(S(=O)(=O)NCCN2CCOCC2)cc1,11.2
26,CCOc1ccc2nc(/N=C/c3nc(-c4ccccc4)oc3O)sc2c1,4.73
27,CC1CCCN(CCS(=O)(=O)c2ccccc2)C1 (stereo not shown),3.59
